The list is not random: actives were taken first. Their share in the collection is about 12%.
PLK1 PBD block: blocks phosphopeptide binding to human PLK1 polo-box domain; P53350; Plk1 PBD binding of FITC phosphopeptide, fluorescence polarization; Potency, µM, for inactives: max response, negative = inhibition, hits mostly inhibitors; 360,000 compounds, 2.8% hits; further: series mostly up to about 57 µM; on the % scale 0 is the no-effect control and ±100 the full control effect; nearly all actives have a fitted effect of over 65% in size
JMJD2A Tudor inh: JMJD2A Tudor domain (human) inhibition; O75164; AlphaScreen JMJD2A-Tudor / H3K4me3 peptide binding; Potency, µM (series often up to 114 µM), inactives show at the highest dose activity change, negative = inhibition, usual class: inhibitors; 390,000 compounds, 4.4% hits; AID 504339; further: on the % scale 0 is the no-effect control and ±100 the full control effect; nearly all actives have a fitted effect of over 50% in size
Sfp inh: blocks B. subtilis Sfp PPTase activity | 310,000 compounds, 3.5% hits | Q9F4F7 | Biochemical Sfp PPTase activity, qHTS | Potency, µM, inactives show largest response in the series, negative = inhibition, hits mostly inhibitors;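 further: the enzyme is Sfp with the accession as filed and its product quenches rhodamine fluorescence; 0% = enzyme reaction without inhibitor and -100% = no enzyme wells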
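After 15 min at room temperature with compound, 15 nM Sfp received 5 uM rhodamine-CoA plus 12.5 uM BHQ-2-ybbR (50 mM Hepes pH 7.6, 10 mM MgCl2). Rate came from the fluorescence difference over 30 min, ex 525/em 598 nm.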
HP1b binding inh: HP1-beta chromodomain-methylated histone interaction inhibition. P83916. AlphaScreen HP1-beta / biotin-H3K9me3 peptide binding. Potency, µM (doses to about 114 µM), without a hit: at the highest dose activity change, negative = inhibition, hits mostly inhibitors. 390,000 compounds, 0.56% hits; further: nearly all actives have a fitted effect of over 70% in size
Target sequence (P83916 whole entry, looked up): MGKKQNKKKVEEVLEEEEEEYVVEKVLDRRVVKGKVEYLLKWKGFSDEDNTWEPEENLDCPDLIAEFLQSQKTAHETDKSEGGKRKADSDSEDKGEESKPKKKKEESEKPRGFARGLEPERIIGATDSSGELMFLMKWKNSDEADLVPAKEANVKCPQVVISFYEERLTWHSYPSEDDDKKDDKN
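Compound inhibition of the preformed complex between 50 nM HP1-beta and 50 nM biotinylated H3K9me3 peptide was read by AlphaScreen. Buffer was PBS pH 7.4 with 0.01% Tween-20. Incubations ran 30 min at room temperature, with 10 ug/mL donor/acceptor beads.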
G9a inh: G9a (human) methyltransferase inhibition; 350,000 compounds, 8.8% hits; G9a H3K9 monomethylation, AlphaScreen, 2 h; Potency, µM (series often up to 102 µM), without a hit: at the top dose activity, negative = inhibition, actives largely listed as inhibitors; Q96KQ7; AID 504332; further: on the % scale 0 is the no-effect control and ±100 the full control effect; nearly all actives have a fitted effect of over 75% in size
Target sequence (Q96KQ7 913-1193 limits assumed): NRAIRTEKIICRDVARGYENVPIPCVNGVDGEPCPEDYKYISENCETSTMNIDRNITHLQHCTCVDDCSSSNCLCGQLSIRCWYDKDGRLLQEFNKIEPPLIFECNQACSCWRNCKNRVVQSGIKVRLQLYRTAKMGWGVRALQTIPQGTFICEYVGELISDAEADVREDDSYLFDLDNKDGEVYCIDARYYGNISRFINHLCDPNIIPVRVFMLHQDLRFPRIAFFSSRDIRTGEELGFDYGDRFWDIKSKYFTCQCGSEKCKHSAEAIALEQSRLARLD
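AlphaScreen read-out: biotin-H3K9 peptide (500 nM) methylation by 20 nM enzyme with 20 uM SAM, 2 h at room temperature after 15 min compound preincubation; anti-monomethyl H3K9 antibody plus donor/acceptor beads, 10 min dark.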
BAZ2B inh: inhibitors of human BAZ2B bromodomain; Q9UIF8; AlphaScreen BAZ2B-H3K14Ac peptide displacement; Potency, µM (titrated, usually from 114 µM), without a hit: at the top dose activity change, negative = inhibition, hits mostly inhibitors; 360,000 compounds, 4.4% hits; further: on the % scale 0 is the no-effect control and ±100 the full control effect; nearly all actives have a fitted effect of over 60% in size
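BAZ2B (50 nM) with biotin-H3(5-23)K14Ac peptide (50 nM) in PBS pH 7.4, 0.01% Tween-20, preformed 30 min, then compound 30 min at room temperature; top concentration 110uM. AlphaScreen streptavidin donor/nickel chelate acceptor beads (10 ug/mL final), 20 min dark, signal read.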
Numbers without * were called inactive; [ ] = another dose, or the depositor's remark. The call rests on the fitted dose curve; in most records, active means well fitted curve in the direction sought with a large enough effect; inconclusive means small, poorly fitted or top-dose-only effect, or another doubt; inactive means no such curve, though single readings can be large; an effect the other way counts as inactive or inconclusive. Potency means the concentration at half of the fitted maximal effect.

What do the screens show for `O=C(NC1CCCCC1)C(Cc1ccccc1)NS(=O)(=O)c1cccs1` (stereo not drawn)?
PLK1 PBD block: -8%; JMJD2A Tudor inh: -15%; Sfp inh: 7%; HP1b binding inh: 19%; G9a inh: -2%; BAZ2B inh: -3%

Results for COc1ccc(OCC(=O)OCc2cc(=O)n3nc(-c4cccs4)sc3n2)cc1 ?
JMJD2A Tudor inh: -27%; HP1b binding inh: 72%; G9a inh: 17%[59 µM]; BAZ2B inh: -2%

What do the screens show for `COc1cccc(N2CC(C(=O)Nc3nnc(SCCN4CCOCC4)s3)CC2=O)c1` (stereo not drawn)?
PLK1 PBD block: -12%; JMJD2A Tudor inh: -17%; Sfp inh: 2%; HP1b binding inh: 43%; G9a inh: 40µM*; BAZ2B inh: -10%

Results for Cc1cc(-n2c(C)nc3ccccc3c2=O)ccc1NC(=O)c1ccc([N+](=O)[O-])cc1 ?
JMJD2A Tudor inh: -12%; HP1b binding inh: 21%; G9a inh: -10%[59 µM]; BAZ2B inh: -9%

How did CCn1c(CNC(=O)c2ccco2)nnc1SCC(=O)c1ccc(F)cc1 do in these assays?
PLK1 PBD block: -11%; JMJD2A Tudor inh: 4%; Sfp inh: 17%; HP1b binding inh: 11%; G9a inh: -1%; BAZ2B inh: 4%

What do the screens show for `COc1ccc(-c2cc(-c3c(O)c(OC)c4occc4c3OC)[nH]n2)cc1`?
PLK1 PBD block: 4%; JMJD2A Tudor inh: inconclusive; Sfp inh: inconclusive; HP1b binding inh: 0%; G9a inh: 15%[12.7 µM]; BAZ2B inh: -37%

Results for Cc1ccc(NC(=O)CN2C(=O)NC(Cc3ccccc3)C2=O)cc1Cl (stereo not drawn) ?
PLK1 PBD block: 1%; JMJD2A Tudor inh: -5%; HP1b binding inh: 38%; G9a inh: 8%[12.7 µM]; BAZ2B inh: 2%

Results for Cc1c(O)nc(SCC(=O)Nc2nccs2)n(-c2ccccc2F)c1=O ?
PLK1 PBD block: 4%; JMJD2A Tudor inh: -16%; Sfp inh: -4%; HP1b binding inh: 7%; G9a inh: 16%; BAZ2B inh: -10%

What do the screens show for `CN(Nc1cccc(Cl)c1)c1cccc(Cl)c1`?
PLK1 PBD block: -12%; JMJD2A Tudor inh: 84%; HP1b binding inh: 51%[57 µM]

What do the screens show for `COc1ccc(CCNCC(=O)Nc2ccccc2C(F)(F)F)cc1`?
PLK1 PBD block: 27µM*; JMJD2A Tudor inh: 3.2µM*; Sfp inh: -12%; HP1b binding inh: inconclusive; G9a inh: 2.5µM*; BAZ2B inh: 50µM*

What do the screens show for `O=S(=O)(NCc1ccccn1)c1ccc2c(c1)OCCO2`?
PLK1 PBD block: 5%; JMJD2A Tudor inh: -7%; Sfp inh: -6%; HP1b binding inh: 31%; G9a inh: -6%[12.7 µM]; BAZ2B inh: 8%

How did COc1ccc(OCC(O)Cn2c(=N)n(CCN3CCCCC3)c3ccccc32)cc1 (stereo not drawn) do in these assays?
PLK1 PBD block: 2.7µM*; JMJD2A Tudor inh: inconclusive; Sfp inh: 10%; HP1b binding inh: inconclusive; G9a inh: inconclusive; BAZ2B inh: -6%

Results for O=C(c1ccc(Oc2ccc([N+](=O)[O-])cc2)cc1)N1CCCCCC1 ?
PLK1 PBD block: -3%; JMJD2A Tudor inh: -17%; Sfp inh: -11%; HP1b binding inh: 26%; G9a inh: 5%; BAZ2B inh: -33%

Results for Cc1cccc(NCc2ccc([N+](=O)[O-])s2)c1 ?
PLK1 PBD block: -6%; JMJD2A Tudor inh: inconclusive; Sfp inh: 6%; HP1b binding inh: -19%; G9a inh: 45µM*; BAZ2B inh: inconclusive

How did CCc1ccc2oc(C(=O)NC3CCS(=O)(=O)C3)cc(=O)c2c1 (stereo not drawn) do in these assays?
PLK1 PBD block: -4%; JMJD2A Tudor inh: -11%; Sfp inh: 17%; HP1b binding inh: 34%; G9a inh: 14%; BAZ2B inh: -35%

Results for COc1cc(C(=O)O)nc2ccc([N+](=O)[O-])cc12 ?
PLK1 PBD block: -21%; JMJD2A Tudor inh: -17%[11.4 µM]; Sfp inh: 10µM*; HP1b binding inh: 23%; G9a inh: 18µM*; BAZ2B inh: 50µM*

How did C#Cc1ccc([C@H]2C=C(C(=O)O)O[C@@H](OCCCCO)C2)cc1 do in these assays?
PLK1 PBD block: -16%; JMJD2A Tudor inh: -15%; HP1b binding inh: 43%

Compound activity (PubChem BioAssay)
